Screens as filed in PubChem BioAssay.
Only some compounds are listed: those with a hit (about 6% of all), similar ones and a draw of the others.
BCR signal inh = blocks chronic active B-cell receptor signaling; ABC-DLBCL IkBa-CBG/CBR reporter, luminescence ratio, 4 h; AID 493014; Potency, µM (top dose mostly 46.1 µM), for the others: at the highest dose activity change, negative = inhibition, most hits filed as inhibitors; 0.05% of 340,000 active; active = well fitted inhibition curve with a large enough effect in the signal ratio, with a control signal flat, not every such curve was filed as active; inconclusive = small, poorly fitted or top-dose-only effect, or effect the other way, or a change in a side signal; the % refers to the signal ratio;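 also: potency is read from the fitted curve at half-maximal effect; plate controls were basal doxycycline-induced cells for no effect and cells given 10 µM MG132 for full effect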
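Doxycycline induced both beetle luciferases in TMD8 lymphoma cells; IKK-driven degradation limits the IkappaBalpha-fused green signal, while red luminescence normalises for cell number and nonspecific effects. Compounds tested up to 46 uM, 4 hrs.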
D1 potentiator = human D1 dopamine receptor positive modulation. P21728. HEK293 TREx D1 cells, calcium flux, dopamine EC20 potentiation. potentiation, % at 10 µM. 0.036% of 360,000 active. AID 504651; in the data active = potentiation above about 30%; also: 0% is about no effect
D1 agonist = agonists of human D1 dopamine receptor; P21728; HEK293 T-REx D1 cells, calcium flux, agonist mode; activation, % at 2 µM; 1% of 360,000 active; in the data active = activation above about 30%; also: 0% is about no effect
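Tetracycline-induced HEK293 TREx D1 cells, force-coupled to calcium signalling, were dye-loaded with a no-wash calcium kit. Compound was pin-added after a 10 s baseline. Fluorescence was read kinetically at 1 cycle/s for 180 s, with calcium rises flagged as agonism.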
DRD3 antagonist = antagonists of human D3 dopamine receptor. P35462. D3R cells, DiscoveRx beta-arrestin luminescence, antagonist mode; active compounds read low. max response, negative = inhibition, %. 2.5% of 360,000 active; in the data active = max response below about -50%; inconclusive = no clear call, values can overlap the other calls; also: % is scaled to controls: 0 for no effect and ±100 for the full control effect
Target sequence (P35462 whole entry, looked up): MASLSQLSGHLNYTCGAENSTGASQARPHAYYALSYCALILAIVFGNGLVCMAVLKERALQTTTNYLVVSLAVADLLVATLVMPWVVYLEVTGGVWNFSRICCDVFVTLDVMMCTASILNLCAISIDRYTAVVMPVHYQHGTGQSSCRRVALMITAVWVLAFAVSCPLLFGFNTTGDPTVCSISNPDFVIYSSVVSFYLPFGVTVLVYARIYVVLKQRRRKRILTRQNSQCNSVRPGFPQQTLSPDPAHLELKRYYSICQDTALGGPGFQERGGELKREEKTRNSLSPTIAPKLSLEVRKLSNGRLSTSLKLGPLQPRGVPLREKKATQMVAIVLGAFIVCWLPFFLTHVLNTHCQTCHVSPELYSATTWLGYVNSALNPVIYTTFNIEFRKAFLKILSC
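Cells expressing the human receptor were seeded at 1500 cells/well, incubated overnight at 37 degrees C in 5% CO2, then exposed to library compounds with dopamine controls for 90 minutes at 37 degrees C before luminescent detection.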
D1 antag = human D1 dopamine receptor antagonism. P21728. HEK293 TREx D1 cells, calcium flux, dopamine EC80; active compounds read low. activity change, negative = inhibition, % at 10 µM. 3.2% of 360,000 active. AID 504652; in the data active = activity change below about -30%; also: % is scaled to controls: 0 for no effect and ±100 for the full control effect
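Cells carrying a force-coupled, tetracycline-inducible human D1 receptor report calcium flux. Each well gets a 10 s baseline, compound with 180 s monitoring, then an EC80 dopamine stimulus with a second 180 s kinetic read.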
D3 ag = agonists of human D3 dopamine receptor; P35462; max activation, %; D3R DiscoveRx beta-arrestin cells, luminescence, 90 min; AID 652048; 0.58% of 410,000 active; in the data active = max activation above about 30%; also: 0% is about no effect
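Agonist mode: compounds and dopamine controls were applied to plated cells for 90 min at 37 degrees C after an overnight attachment at 1500 cells/well. Luminescent read-out followed 30 - 60 minutes at room temperature with DiscoveRx detection reagent.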
* marks the source's active call; other numbers are inactive results; ? = inconclusive; nt = no result given.

SMILES	BCR signal inh	D1 potentiator	D1 agonist	DRD3 antagonist	D1 antag	D3 ag
Cc1oc(-c2ccc(Cl)cc2)nc1CN1CCC(C(=O)NCCCN2CCN(c3cccc(Cl)c3)CC2)CC1	nt	-3	49*	nt	-45*	-26
CCCCC(=O)Nc1ccc(C(=O)NCCN2CCOCC2)cc1	7%	-4	-1	0	-58*	0
Cc1cccc2sc(NS(=O)(=O)c3ccccc3)nc12	?	0	0	-64*	-6	-2
Cc1ccc(S(=O)(=O)NC(=O)N[C@@H](C)Cc2ccccc2)cc1	nt	nt	nt	nt	nt	6
COc1ccc(S(=O)(=O)c2c(N)n(Cc3ccco3)c3nc4ccccc4nc23)cc1	?	-6	10	-71*	-21	-4
O=C(N/N=C/c1ccc(OCc2ccccc2)cc1)c1cc[n+](Cc2ccccc2)cc1	-10%	0	0	-59*	5	-3
O=c1c2cc(-c3ccccc3)sc2ncn1/N=C/c1ccco1	?	-5	1	0	-33*	0
Cc1c(/C=N/NC(=O)c2ccc(O)cc2)c2ccccn2c1C(=O)c1ccc(F)cc1	?	-10	-1	-28	-14	-9
C(=C\c1ccccc1)/CN1CCN(C(c2cc3ccccc3o2)c2nnnn2C2CCCC2)CC1 (stereo not given)	nt	nt	nt	-98*	nt	-9
N#Cc1ccsc1NC(=O)CSc1ncn[nH]1	3%	-2	5	-24	-1	-5
COC(=O)C[C@H]1CC[C@@H](NC(=O)C2CC2)[C@@H](CO)O1	nt	nt	nt	5	nt	4
Nc1nc(CN2CCN(Cc3ccccc3)CC2)nc(Nc2ccccc2)n1	3%	0	2	?	-38*	-13
Cc1ccc(NC(=S)NC2CCN(Cc3ccccc3)CC2)cc1C	1%	-12	21	-52*	-82*	0
COc1ccc(C(=O)c2ccc(Cl)cc2)c2ccccc12	-15%	10	5	-23	7	-16
O=C(NC(c1ccccc1)c1ccc2ccccc2n1)C1CCN(CCOc2ccc(Cl)cc2Cl)CC1 (stereo not given)	nt	nt	nt	-22	nt	-8
COc1ccc2oc(C(=O)Nc3ccc(S(=O)(=O)N(C)C4CCN(C)CC4)cc3)c(C)c2c1	?	-11	37*	-27	-49*	-17
COc1ccc(C2NC(=O)C(C#N)=C(S)N2c2ccccc2)cc1OC (stereo not given)	?	-4	4	-14	-16	-5
O=C(NC(=S)Nc1ccccn1)c1cc(-c2ccccc2)nc2ccccc12	?	0	10	-4	-4	2
CCOC(=O)/C(=N\Nc1ccc(C(C)=O)cc1)c1csc(Nc2ccccc2)n1	?	-7	54*	28	2	3
CCC1Oc2ccccc2N(CC(=O)NCCCN2CCCC2)C1=O (stereo not given)	-14%	-1	4	-3	2	-3
CCCc1ccc(OC(=O)c2sc3ncn(Cc4cccc(F)c4)c(=O)c3c2C)cc1	-1%	-4	4	nt	-4	9
CCc1ccc(OCC(O)CN2CCN(c3ccc(OC)cc3)CC2)cc1 (stereo not given)	0%	0	30*	-27	-40*	-10
CCC(CC)C(=O)Nc1ccncc1	3%	-6	0	nt	-46*	nt
COc1ccc(NS(=O)(=O)c2c(C)nc3scc(C)n3c2=O)cc1	nt	4	4	nt	10	-3
COc1ccc(CCNC(=O)Cn2c(=O)c3cccn3c3ccc(F)cc32)c(OC)c1	nt	0	5	nt	1	2
SMILES	BCR signal inh	D1 potentiator	D1 agonist	DRD3 antagonist	D1 antag	D3 ag
COc1ccccc1C(=O)NCC(c1cccs1)N1CCc2ccccc21 (stereo not given)	?	6	4	-53*	-9	-14
O=C(NCCN1CCC(n2c(=O)[nH]c3ccccc32)CC1)c1ccc(F)c(C(F)(F)F)c1	nt	nt	nt	-84*	nt	-14
CCCCCOc1ccc(CSC(=N)N)cc1[N+](=O)[O-]	?	-1	56*	9	35	1
O=c1c2cc3c(cc2[nH]c(=S)n1C1CCN(Cc2ccccc2)CC1)OCO3	-7%	-9	3	?	-32*	-19
CC(C)CC(NC(=O)C1CCCN1C(=O)OC(C)(C)C)C(=O)NCC(N)=O (stereo not given)	?	-5	1	-58*	-13	5
COc1cccc(C(=O)N(C)CC2CCN(CCc3cccc(C(F)(F)F)c3)CC2)c1	6%	5	-3	-16	-32*	-21
O=C(O)CCCCCNCc1ccncc1	0%	-10	1	11	-41*	5
Cc1c(N=C2N=C(NC(=O)c3cccs3)c3ccccc32)c(=O)n(-c2ccccc2)n1C	?	-5	41*	28	-16	1
Cn1c(CN2CCCC2)nc2cc(NC(=O)Nc3ccccc3)ccc21	?	-1	-1	-103*	2	-13
Cc1cccc2nc(-c3cccc(NS(=O)(=O)c4ccccc4)c3)cn12	nt	-1	-3	nt	-7	-13
Cc1cc(C)n(-c2ccc(C(=O)OC(C)C(=O)Nc3ccc(C(N)=O)cc3)cc2)n1 (stereo not given)	5%	-4	4	11	-31*	10
Cc1ccc(S(=O)(=O)N2CCOCC2)cc1NC(=O)C1=NN(c2ccccc2)C(=O)CC1	?	-4	2	4	2	-9
COCc1nnc(NC(=O)c2ccc(S(=O)(=O)N(C)c3ccccc3)cc2)o1	-1%	2	-1	-56*	2	-13
COc1ccccc1CN1C[C@@H]2C[C@@H](c3ccc(C)cc3)N3CCC[C@@]23C1=O	1%	-5	0	5	-1	-11
CCN1CCN(Cc2ccc(NC(=O)c3cc(NC(=O)c4cc5cccc(OC)c5o4)cc(OC)c3)cc2C(F)(F)F)CC1	?	-5	3	-58*	-2	-10
COC(=O)c1ccc(Oc2nc3c(c(=O)n(C)c(=O)n3C)n2Cc2ccc(Cl)c(Cl)c2)cc1	nt	0	0	nt	0	-2
CCNC(=O)C1(C)CCN(C(=O)C(c2ccccc2)c2ccccc2)C1 (stereo not given)	nt	nt	nt	25	nt	7
CCOc1ccc(CCNC(=O)CCn2c(=O)c3cccn3c3cccnc32)cc1	nt	-1	-2	nt	5	5
Clc1ccccc1C1Nc2cccc3cccc(c23)N1	-28%	-2	-2	-19	29	0
Cc1ccc(C)c(OCCn2c(-c3ccc(Cl)cc3)nc3ccccc3c2=O)c1C	nt	0	3	nt	4	-4
COc1ccc(Nc2cc3n(c(=O)n2)CCc2cc(OC)c(OC)cc2-3)cc1	?	-7	-1	-26	-3	-8
O=C(CSc1nc(-c2ccc(F)cc2)cc(C(F)(F)F)n1)NCCc1ccccc1	nt	-4	44*	nt	-8	-9
O=C(/C=C/c1ccc(Br)cc1)c1ccc(NC2=NCCCS2)cc1	?	-6	4	-55*	-9	-27
Cc1ccc(-n2c(SCC(=O)N3CCOCC3)nnc2-c2ccncc2)cc1C	-5%	-5	1	-14	-17	1
